Measurements reported in PubChem BioAssay AID1159580 (chemical genetic matrix, 2015).
Among all 5,500 compounds or so, about 2,000 (36%) were called active. Inconclusive results (about 18%) are left out. No stated cut-off is given here; in the data, active means normalized growth mostly below about 0.91 (no sharp cut-off); inconclusive means no clear call, values can overlap the other calls; inactive means mostly above about 0.92. The list shows a part of the results.

Test: chemical genetic growth profiling, strain panel (AID 1159580);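 further: tested at 20 µM; growth read once vehicle control cultures reached saturation at 30 °C; 1 = growth at the plate median or of vehicle wells; lower values mean less growth of the strain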
Conditions: S. cerevisiae deletion strains, growth OD
[1] = locus YDL101C, strain DUN1, active compounds read low
[2] = locus YHR030C, strain SLT2, active compounds read low

Measured: normalized growth

Cc1nc([N+](=O)[O-])cn1CC(=O)c1ccc(Cl)cc1
active: locus YGR092W, strain DBF2, active compounds read low 0.416 | [2] 0.189 | locus YLR113W, strain HOG1, active compounds read low 0.539
inactive: locus YAR019C, strain CDC15, active compounds read low 0.973 | locus YBL105C, strain PKC1, active compounds read low 0.97 | locus YBR135W, strain CKS1, active compounds read low 0.982 | locus YBR136W, strain MEC1, active compounds read low 0.973 | locus YBR160W, strain CDC28, active compounds read low 0.984 | locus YDL017W, strain CDC7, active compounds read low 0.981 | locus YDL028C, strain MPS1, active compounds read low 0.969 | [1] 0.978 | locus YDL108W, strain KIN28, active compounds read low 0.963 | locus YDL132W, strain cdc53, active compounds read low 0.976 | locus YDL214C, strain PRR2, active compounds read low 0.927 | locus YDR052C, strain DBF4, active compounds read low 0.964 | locus YDR054C, strain cdc34, active compounds read low 0.973 | locus YDR226W, strain ADK1, active compounds read low 0.972 | locus YDR477W, strain SNF1, active compounds read low 0.938 | locus YER123W, strain YCK3, active compounds read low 0.782 | locus YER133W, strain GLC7, active compounds read low 0.94 | locus YFL009W, strain cdc4, active compounds read low 0.982 | locus YFL029C, strain CAK1, active compounds read low 0.971 | locus YFR003C, strain YPI1, active compounds read low 0.979 | locus YFR019W, strain FAB1, active compounds read low 0.901 | locus YFR028C, strain CDC14, active compounds read low 0.98 | locus YGR040W, strain KSS1, active compounds read low 0.94 | locus YGR052W, strain FMP48, active compounds read low 1.03 | locus YHR079C, strain IRE1, active compounds read low 1.05 | locus YHR082C, strain KSP1, active compounds read low 1.04 | locus YHR205W, strain SCH9, active compounds read low 0.964 | locus YIL147C, strain SLN1, active compounds read low 0.96 | locus YJL095W, strain BCK1, active compounds read low 1.02 | locus YJL128C, strain PBS2, active compounds read low 0.906 | locus YJL157C, strain FAR1, active compounds read low 0.922 | locus YJR016C, strain ILV3, active compounds read low 0.97 | locus YJR066W, strain TOR1 (second series), active compounds read low 0.898 | locus YJR066W, strain TOR1, active compounds read low 1.04 | locus YKL048C, strain ELM1, active compounds read low 0.966 | locus YKL067W, strain YNK1, active compounds read low 0.947 | locus YKL101W, strain HSL1, active compounds read low 0.954 | locus YKL193C, strain SDS22, active compounds read low 0.969 | locus YKL203C, strain TOR2, active compounds read low 1.02 | locus YLR133W, strain CKI1, active compounds read low 0.962 | locus YLR403W, strain SFP1, active compounds read low 0.941 | locus YML070W, strain DAK1, active compounds read low 0.904 | locus YMR001C, strain CDC5, active compounds read low 0.976 | locus YMR205C, strain PFK2 (second series), active compounds read low 0.966 | locus YMR277W, strain FCP1, active compounds read low 0.964 | locus YNL006W, strain LST8, active compounds read low 0.983 | locus YNL020C, strain ARK1, active compounds read low 0.959 | locus YNL161W, strain CBK1, active compounds read low 0.971 | locus YNL183C, strain NPR1, active compounds read low 1 | locus YNL207W, strain RIO2, active compounds read low 0.965 | locus YNL222W, strain SSU72, active compounds read low 0.977 | locus YNL307C, strain MCK1 (second series), active compounds read low 0.967 | locus YOL078W, strain AVO1, active compounds read low 0.969 | locus YOL136C, strain PFK27, active compounds read low 0.927 | locus YOR061W, strain CKA2, active compounds read low 0.94 | locus YOR119C, strain RIO1, active compounds read low 0.985 | locus YOR231W, strain MKK1, active compounds read low 1 | locus YOR329C, strain SCD5, active compounds read low 0.977 | locus YPL031C, strain PHO85, active compounds read low 0.949 | locus YPL153C, strain RAD53, active compounds read low 0.916 | locus YPL204W, strain HRR25, active compounds read low 0.921 | locus YPL209C, strain IPL1, active compounds read low 0.984 | locus YPL256C, strain CLN2, active compounds read low 1.01 | locus YPR025C, strain CCL1, active compounds read low 0.985 | locus YPR106W, strain ISR1, active compounds read low 0.982 | locus YPR111W, strain DBF20, active compounds read low 0.989 | strain NNK1, active compounds read low 0.979 | strain TSCII, active compounds read low 0.969

CCn1cc([N+](=O)[O-])nc1C
inactive: locus YAL013W, strain DEP1, active compounds read low 1 | locus YBR229C, strain ROT2, active compounds read low 1.02 | [1] 1.03 | locus YDR150W, strain NUM1, active compounds read low 1.03 | locus YEL061C, strain CIN8, active compounds read low 0.981 | locus YGR078C, strain PAC10, active compounds read low 1.02 | [2] 1.05 | locus YHR087W, strain rtc3, active compounds read low 0.975 | locus YJR043C, strain POL32, active compounds read low 1.06 | locus YJR075W, strain HOC1, active compounds read low 1 | locus YKL190W, strain CNB1, active compounds read low 1 | locus YLR039C, strain RIC1, active compounds read low 0.987 | locus YLR058C, strain SHM2 (second series), active compounds read low 0.998 | locus YLR085C, strain ARP6, active compounds read low 0.982 | locus YLR262C, strain YPT6, active compounds read low 0.979 | locus YML094W, strain GIM5, active compounds read low 0.968 | locus YMR219W, strain ESC1, active compounds read low 0.983 | locus YMR263W, strain SAP30, active compounds read low 1.01 | locus YNL128W, strain TEP1, active compounds read low 1.02 | locus YNL153C, strain GIM3, active compounds read low 1.02 | locus YNL298W, strain CLA4 (second series), active compounds read low 1 | locus YNL322C, strain KRE1, active compounds read low 0.997 | locus YNR030W, strain Alg12, active compounds read low 0.976 | locus YPL055C, strain LGE1, active compounds read low 1.01 | locus YPL241C, strain CIN2, active compounds read low 1.02 | locus YPR135W, strain CTF4, active compounds read low 1.05
